Screening results: PubChem, National Center for Advancing Translational Sciences (NCATS)
DT40 TDP1 CPT – DT40-hTDP1 cell growth loss with CPT | chicken DT40 Tdp1-/-;hTDP1 cells + 20 nM CPT, ATP luminescence, 48 h | AID 686979 | hit rate 12% among 420,000 | Potency, µM (series often up to 46.2 µM), for the others: at the top dose activity change, negative = growth inhibition, most hits filed as inhibitors; further: on the % scale 0 is the no-effect control and ±100 the full control effect; nearly all actives have a fitted effect of over 55% in size
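Chicken DT40 Tdp1-/- cells stably complemented with human TDP1 were seeded at 400 cells/well in medium containing 20 nM camptothecin, exposed to pin-transferred compounds, and grown at 37 °C for at least 48 hr. Viability was read as ATP luminescence.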
TDP1 cell noCPT – qHTS for Inhibitors of human tyrosyl-DNA phosphodiesterase 1 (TDP1): qHTS in cells in absence of CPT | DT40 Tdp1-/- hTDP1 cells, no CPT, ATP luminescence, 48 h | Potency, µM (top dose mostly 46.2 µM), inactives show at the highest dose activity change, negative = growth inhibition, hits mostly inhibitors | hit rate 15% among 420,000; further: on the % scale 0 is the no-effect control and ±100 the full control effect; nearly all actives have a fitted effect of over 55% in size
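No-CPT arm: Tdp1-/-;hTDP1 DT40 cells (400/well) plus compounds, incubated ≥48 hr at 37 °C. Readout CellTiter-Glo luminescence.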
TDP1 block – blocks human tyrosyl-DNA phosphodiesterase 1 | recombinant TDP1, AlphaScreen DNA substrate cleavage | Potency, µM (titrated, usually from 130 µM), for the others: top-dose activity change, negative = inhibition, usual class: inhibitors | hit rate 0.28% among 350,000 | AID 485290; further: on the % scale 0 is the no-effect control and ±100 the full control effect; nearly all actives have a fitted effect of over 40% in size
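Recombinant human Tdp1 (E. coli-expressed, 1 nM final) preincubated with compounds 15 min at room temperature, then 5'-biotin/3'-phosphotyrosine-FITC DNA substrate (15 nM final) added for 5 min. AlphaScreen beads (10 ug/ml final) added 10 min; cleavage lowers signal.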
ClpP mod – qHTS Assay for Activators of ClpP | Potency, µM (top dose mostly 57.5 µM), inactives show at the highest dose activity change, negative = active | ATP-dependent Clp protease proteolytic subunit (Bacillus subtilis (strain 168)), P80244 | purified B. subtilis ClpP, FRET peptide cleavage, 20 min | AID 651965, 2013 | hit rate 1.9% among 340,000; active means well fitted falling curve with a large enough effect; inconclusive means small, poorly fitted or top-dose-only effect; inactive means no such curve, though single readings can be large or run the other way; further: the source files actives as falling curves though it sought activators and does not explain the sign; nearly all actives have a fitted effect of over 65% in size
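Purified B. subtilis ClpP, 10 microg/mL final in Tris/HCl pH8 with KCl, BSA, glycerol and Tween-20, cleaved an Abz/nitrotyrosine-quenched decapeptide. Fluorescence (ex 320, em 430) was read at 0 and 20 min at room temperature. Delta was normalized to 5.8 microM ADEP and DMSO/no-enzyme controls.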
Starred values were filed as active, the others as inactive; ? = inconclusive; / = no result given; [ ] = another dose, or the depositor's remark. Compounds with a hit are over-represented: about 17% of the library has one in this group of screens. Unless noted, the call rests on the fitted dose curve; in most records, active means well fitted curve in the direction sought with a large enough effect; inconclusive means small, poorly fitted or top-dose-only effect, or another doubt; inactive means no such curve, though single readings can be large; an effect the other way counts as inactive or inconclusive. Potency means the concentration at half of the fitted maximal effect.

SMILES | DT40 TDP1 CPT | TDP1 cell noCPT | TDP1 block | ClpP mod
Cc1ccccc1OCC(=O)Nc1ccccc1OCc1cc(=O)n2ccccc2n1 | -9.4% | -4.8% | 2.7% | -25.2%
O=C(NN=Cc1c(O)ccc2ccccc12)c1ccc2c(c1)OCO2 | 5.8µM* | 2.59µM* | -5.9% | -2.2%
COC(=O)c1cccc(-c2ccc(/C=N/N3C(=O)C4C5C=CC(C6CC56)C4C3=O)o2)c1 (centres undefined) | -1.4% | -8.5% | -2.5% | /
CCN1C(=O)c2ccccc2S(=O)c2ccc(C(=O)NCc3ccc(C)cc3)cc21 (centres undefined) | -3.7% | -6.7% | 1.2% | -0.7%
CCN1C(=O)S/C(=C/c2ccsc2)C1=O | -10.2% | -20.0% | 0.0% | -3.7%
COc1cccc(Nc2ncc3nc(-c4cc(F)cc(F)c4)c(=O)n(C4CC4)c3n2)c1 | 11.5% | 1.6% | / | /
COc1ccccc1-c1nnc(NC(=O)CSc2nncn2C)s1 | 4.2% | 5.2% | -12.9% | /
CCc1ccc(-c2cc(C)no2)cc1S(=O)(=O)Nc1cc(C)ccn1 | -23.7% | 7.4% | 1.7% | -9.0%
O=C(Cn1c(=O)oc2ccccc21)Nc1ccccc1C(F)(F)F | ? | 6.51µM* | / | /
C[C@]12CC[C@@H]3c4ccc(O)cc4[C@@H](O)C[C@H]3[C@@H]1CC[C@@H]2O | / | / | -5.5% | /
CCc1ccc(-c2cn3c(n2)sc2cc(C(=O)NCCC4=CCCCC4)ccc23)cc1 | ? | ? | -1.3% | 25.1µM*
COc1ccc(C2Nc3ccccc3C(=O)N2c2ccc(Cl)cc2)cc1COc1ccc(NC(C)=O)cc1 (centres undefined) | ? | 14.1µM* | 0.2% | 4.5%
NS(=O)(=O)c1cnccc1NCCc1ccccc1 | 9.1% | 1.4% | / | -4.4%
Cc1cccc(NC(=S)NCCc2ccccc2)n1 | ? | 16.4µM* | 0.0% | /
CCCCCCCCN1C(=O)[C@H](CC(=O)NCCc2ccccc2OC)C[C@@]2(C(=O)OC)CC(C)(C)CC=C12 | 20.6µM* | ? | / | -0.6%
CCc1cccc(NC(=O)C(Cc2ccccc2)NS(=O)(=O)c2ccc3c(c2)oc(=O)n3C)c1 (centres undefined) | 6.7% | -30.6% | 3.5% | -0.5%
O=C1C2C3CC(C(Br)C3Br)C2C(=O)N1c1nccs1 (centres undefined) | -4.8% | 2.5% | / | -1.7%
CCCCNC(=O)c1ccc2c(c1)NC(=O)C(CS(=O)(=O)Cc1cccc(C)c1)N2 (centres undefined) | -14.9% | ? | 7.4% | 31.6µM*
COc1ccc(-c2ccc(N(C)C)cc2)cc1C1C2C=CCC(C)C2C(=O)N1Cc1ccccc1 (centres undefined) | / | / | 24.4% | /
Cc1cccc(C)c1OCC(O)CN1CCc2ccccc2C1 (centres undefined) | 4.61µM* | 6.51µM* | / | 0.7%
Cn1c(=O)c2c(SCC(=O)Nc3ccccc3C(F)(F)F)nc(C3CCCC3)nc2n(C)c1=O | ? | ? | 2.7% | -0.7%
COc1ccc(C(=O)Nc2ccc(CN3CCOCC3)cc2)cc1Br | -1.9% | -2.8% | / | -3.2%
CCC(C(=O)OCC(=O)Nc1ccc(C)c(S(=O)(=O)N2CCOCC2)c1)c1ccccc1 (centres undefined) | 11.6µM* | ? | 0.2% | -3.1%
O=C(NCCCN1CCCC1=O)c1cn(-c2ccccc2)nc1-c1ccccc1 | -11.2% | -23.6% | 2.2% | -14.4%
O=C(NCC(=O)N1CC=C(c2ccccc2)CC1)c1ccc(OC(F)F)cc1 | 7.31µM* | 7.31µM* | -0.9% | -5.7%
SMILES | DT40 TDP1 CPT | TDP1 cell noCPT | TDP1 block | ClpP mod
Cc1ccc(-c2csc(N3CCC(C(N)=O)CC3)n2)cc1 | / | / | 3.7% | /
COc1ccc(-c2cc(C(=O)NCc3cccc(C(F)(F)F)c3)[nH]n2)c(C)c1 | 25.9µM* | ? | / | 1.6%
O=C(Nc1nc2ccccc2s1)C1c2ccccc2Oc2ccccc21 | 5.8µM* | 16.4µM* | 5.4% | -4.5%
Cc1cccc2c(C(=O)n3cccn3)cc(-c3ccccc3Cl)nc12 | ? | ? | -1.8% | 41.2%
Cc1cnc(C(=O)OCC(=O)Nc2ccc(C)c(S(=O)(=O)N3CCOCC3)c2)cn1 | -1.5% | -3.6% | -2.0% | 1.5%
CC1=C(C(=O)OCc2ccc3c(c2)OCO3)C(c2ccc(F)cc2)NC(=O)N1 (centres undefined) | 4.11µM* | 4.11µM* | 5.1% | -0.7%
COc1cc(C2C(C#N)=C(N)Oc3cc(C)oc(=O)c32)cc(OC)c1OC (centres undefined) | ? | 23.1µM* | 4.7% | /
CC(C)c1ccc(NC(=O)CN2C(=O)NC(Cc3c[nH]c4ccccc34)C2=O)cc1 (centres undefined) | ? | 16.4µM* | 1.1% | 1.5%
Cc1onc(-c2ccccc2)c1-c1csc(N/N=C/c2ccccc2)n1 | ? | 11.6µM* | 7.7% | /
COc1ccc(Nc2nc(N)c3ccccc3n2)c(OC)c1 | 12.1% | -34.4% | / | /
COc1ccc2oc(C(=O)NCc3ccccc3CN3CCCC3)c(C)c2c1 | 20.6µM* | ? | 0.6% | 4.6%
O=C(NCC(c1cccs1)S(=O)(=O)c1cccs1)c1ccc(C(F)(F)F)cc1 (centres undefined) | ? | ? | 0.0% | -1.5%
COC(=O)C1=CN(CC2CCCO2)C=C(C(=O)OC)C1c1ccccc1C(F)(F)F (centres undefined) | -2.1% | -4.3% | -5.1% | 31.6µM*
CSc1nc2c(c(=O)[nH]1)C(c1ccccc1)C1=C(CC(C)(C)CC1=O)N2 (centres undefined) | 1.7% | -15.7% | -0.6% | /
O=C1NC(Cc2ccc(O)cc2)c2nc3ccc(F)cc3c(=O)n2-c2cc(Cl)ccc21 (centres undefined) | -8.8% | 1.6% | / | 0.3%
O=C(/C=C/c1cccc(Cl)c1)Nn1c(-c2cccs2)nc2ccccc2c1=O | -0.8% | -26.2% | 3.5% | /
COc1ccc(-c2noc(N3CCC(C(=O)N4CCN(c5ccccc5OC)CC4)CC3)n2)cc1 | 10.3µM* | 8.2µM* | 2.7% | -4.9%
O=C(c1csnn1)N1CCC2(CCCN(c3ccncc3)C2)CC1 | 2.0% | ? | / | /
COc1cccc(-c2nnc(NC(=O)c3ccc4ncsc4c3)o2)c1 | 16.4µM* | 14.6µM* | 6.7% | -11.1%
C=CCC(O)[C@H](Cc1cnc2ccccc2c1)[C@H](/C=C/CCCC)c1ccccc1 (some centres undefined) | / | / | -6.8% | /
OCCn1c(-c2ccc3c(c2)OCO3)csc1=Nc1ccccc1 | 16.4µM* | 20.6µM* | 5.7% | -0.2%
O=C(NCc1ccc(F)cc1)c1ccc(CSCc2cccc(Cl)c2)o1 | ? | 20.6µM* | 0.0% | -1.4%
COC(=O)C(C)Oc1ccc(-c2nccc(-c3ccccn3)n2)cc1 (centres undefined) | 2.1% | -13.2% | / | /
CCOc1cc(-c2ccc(OC(=O)c3ccccc3)c(OC)c2)cc(=O)c2c(C)oc(C)c12 | 6.51µM* | 5.8µM* | 12.0% | 1.5%
Cc1ccccc1-c1noc(-c2ccc(N3CCC(C)CC3)c([N+](=O)[O-])c2)n1 | -25.4% | -12.2% | 2.9% | 0.2%
Cn1cc(C=O)c2cc(F)ccc21 | -1.3% | 0.0% | 5.1% | 1.4%
CCOC(=O)C(C)Oc1cccc2c(=O)n(CC(=O)NCc3ccc(F)cc3)ccc12 (centres undefined) | 0.82µM* | 0.731µM* | / | -18.9%
CCOc1ccc(CCNC(=O)c2sc3ncccc3c2-n2c(C)ccc2C)cc1 | 13µM* | 14.6µM* | 8.9% | 1.0%
